# Source: ChEMBL document CHEMBL5308504, “Tm Shift (DSF) assay results for EUbOPEN Chemogenomics Library” (2023)
# How the values were obtained:
# Details in all cases: Compound concentration 20.0 uM, Protein concentration 2.0 uM, Result type QC Liability
# [1] = target: Tyrosine-protein kinase ABL1 (Homo sapiens) (UniProt P00519)
# [2] = target: Cyclin-dependent kinase 2 (Homo sapiens) (UniProt P24941)
# [3] = target: Casein kinase I isoform delta (Homo sapiens) (UniProt P48730)
# [4] = target: Glycogen synthase kinase-3 beta (Homo sapiens) (UniProt P49841)
# [5] = target: Mitogen-activated protein kinase 1 (Homo sapiens) (UniProt P28482)
# [6] = target: T1, Aurora kinase A (Homo sapiens) (UniProt O14965)
# T1 sequence (whole entry): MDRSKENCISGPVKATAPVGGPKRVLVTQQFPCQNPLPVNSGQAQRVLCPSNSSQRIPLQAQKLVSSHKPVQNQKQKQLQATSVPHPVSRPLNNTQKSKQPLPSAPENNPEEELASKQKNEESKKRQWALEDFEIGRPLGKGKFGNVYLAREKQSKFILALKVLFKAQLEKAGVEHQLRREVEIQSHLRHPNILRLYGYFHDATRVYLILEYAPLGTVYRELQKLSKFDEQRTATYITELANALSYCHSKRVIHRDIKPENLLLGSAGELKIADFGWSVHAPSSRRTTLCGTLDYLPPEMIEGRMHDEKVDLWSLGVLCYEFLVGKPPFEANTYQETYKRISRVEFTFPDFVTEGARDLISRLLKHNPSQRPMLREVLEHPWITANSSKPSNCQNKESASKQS
# Chain of Mitogen-activated protein kinase 1 (Homo sapiens) (P28482 whole entry): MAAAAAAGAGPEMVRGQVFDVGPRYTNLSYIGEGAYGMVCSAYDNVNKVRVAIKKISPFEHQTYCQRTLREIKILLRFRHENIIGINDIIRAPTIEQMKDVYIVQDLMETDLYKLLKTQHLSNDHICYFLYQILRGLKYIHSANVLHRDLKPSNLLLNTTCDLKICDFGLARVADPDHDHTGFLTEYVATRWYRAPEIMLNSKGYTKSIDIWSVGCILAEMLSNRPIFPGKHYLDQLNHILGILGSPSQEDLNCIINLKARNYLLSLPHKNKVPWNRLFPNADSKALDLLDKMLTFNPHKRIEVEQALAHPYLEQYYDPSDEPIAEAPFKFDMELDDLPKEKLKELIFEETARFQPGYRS
# Chain of Glycogen synthase kinase-3 beta (Homo sapiens) (P49841 whole entry, looked up): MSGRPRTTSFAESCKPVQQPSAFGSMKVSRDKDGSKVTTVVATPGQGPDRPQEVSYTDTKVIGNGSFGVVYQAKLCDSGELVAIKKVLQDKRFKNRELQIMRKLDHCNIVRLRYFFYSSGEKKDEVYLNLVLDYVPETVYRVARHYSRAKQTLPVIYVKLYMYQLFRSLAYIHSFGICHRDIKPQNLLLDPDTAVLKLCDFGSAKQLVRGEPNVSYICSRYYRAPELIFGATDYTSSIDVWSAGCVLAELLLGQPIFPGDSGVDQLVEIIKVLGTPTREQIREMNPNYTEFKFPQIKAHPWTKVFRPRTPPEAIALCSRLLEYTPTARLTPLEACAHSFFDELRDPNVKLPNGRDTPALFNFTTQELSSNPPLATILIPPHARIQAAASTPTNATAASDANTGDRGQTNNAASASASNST
# Chain of Tyrosine-protein kinase ABL1 (Homo sapiens) (P00519 whole entry): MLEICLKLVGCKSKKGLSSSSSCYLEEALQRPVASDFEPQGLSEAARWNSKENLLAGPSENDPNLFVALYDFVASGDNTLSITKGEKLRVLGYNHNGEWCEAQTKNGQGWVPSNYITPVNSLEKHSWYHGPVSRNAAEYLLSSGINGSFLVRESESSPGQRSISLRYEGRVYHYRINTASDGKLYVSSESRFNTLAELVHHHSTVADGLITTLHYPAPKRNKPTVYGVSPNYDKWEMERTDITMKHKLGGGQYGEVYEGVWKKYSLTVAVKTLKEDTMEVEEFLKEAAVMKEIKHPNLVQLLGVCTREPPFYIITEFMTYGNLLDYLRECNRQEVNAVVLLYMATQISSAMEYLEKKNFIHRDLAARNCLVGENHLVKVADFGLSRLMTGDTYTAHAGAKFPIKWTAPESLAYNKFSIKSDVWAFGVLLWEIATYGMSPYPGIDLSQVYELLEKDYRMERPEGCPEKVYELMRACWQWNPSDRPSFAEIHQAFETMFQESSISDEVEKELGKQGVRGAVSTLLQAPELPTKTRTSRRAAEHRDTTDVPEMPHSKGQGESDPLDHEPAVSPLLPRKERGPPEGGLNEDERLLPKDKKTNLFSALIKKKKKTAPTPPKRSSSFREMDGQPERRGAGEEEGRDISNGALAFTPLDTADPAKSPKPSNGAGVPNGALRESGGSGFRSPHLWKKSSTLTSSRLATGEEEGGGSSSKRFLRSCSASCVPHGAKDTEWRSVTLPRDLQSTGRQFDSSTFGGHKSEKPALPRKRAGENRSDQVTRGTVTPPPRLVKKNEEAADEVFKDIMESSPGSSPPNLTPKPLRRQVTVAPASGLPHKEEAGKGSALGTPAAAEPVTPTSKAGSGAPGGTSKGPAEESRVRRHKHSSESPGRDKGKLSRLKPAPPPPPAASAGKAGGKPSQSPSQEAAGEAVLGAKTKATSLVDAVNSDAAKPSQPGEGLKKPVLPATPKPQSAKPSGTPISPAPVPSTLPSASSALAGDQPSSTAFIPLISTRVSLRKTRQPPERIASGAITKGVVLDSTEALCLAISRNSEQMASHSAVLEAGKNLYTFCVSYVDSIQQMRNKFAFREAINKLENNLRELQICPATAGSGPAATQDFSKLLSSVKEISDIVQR
# Chain of Casein kinase I isoform delta (Homo sapiens) (P48730 whole entry, looked up, canonical isoform): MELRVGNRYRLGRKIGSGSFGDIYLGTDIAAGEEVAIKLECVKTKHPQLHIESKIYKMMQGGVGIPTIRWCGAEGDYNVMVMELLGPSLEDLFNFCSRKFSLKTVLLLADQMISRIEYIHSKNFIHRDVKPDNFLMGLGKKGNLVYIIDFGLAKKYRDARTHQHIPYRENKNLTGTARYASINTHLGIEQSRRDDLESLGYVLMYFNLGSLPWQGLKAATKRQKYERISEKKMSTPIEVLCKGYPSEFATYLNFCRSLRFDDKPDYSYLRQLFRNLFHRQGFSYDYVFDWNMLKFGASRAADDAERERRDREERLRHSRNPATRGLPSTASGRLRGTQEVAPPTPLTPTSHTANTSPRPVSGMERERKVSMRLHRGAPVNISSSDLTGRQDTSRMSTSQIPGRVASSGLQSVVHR
structure (smiles),measurement,setting,value
COc1c(OCCCN2CCOCC2)ccc2c1N=C(NC(=O)c1cnc(N)nc1)N1CCN=C21,ΔTm,[1],0.09 °C
same,ΔTm,[2],0.39 °C
same,ΔTm,[3],0.2 °C
same,ΔTm,[4],-1.01 °C
same,ΔTm,[5],0.14 °C
same,ΔTm,[6],-0.67 °C
C=CC(=O)Nc1ccc(C(=O)Nc2[nH]nc3c2CN(C(=O)N[C@H](CN(C)C)c2ccccc2)C3(C)C)cc1,ΔTm,[1],4.89 °C
same,ΔTm,[2],3.53 °C
same,ΔTm,[3],1.06 °C
same,ΔTm,[4],6.48 °C
same,ΔTm,[5],6.56 °C
same,ΔTm,[6],7.89 °C
CN1CCCN(C(=O)c2cccc(-c3ccc(/C=C4/C(=O)Nc5ccc(Cl)cc54)o3)c2)CC1,ΔTm,[1],1.94 °C
same,ΔTm,[2],2.38 °C
same,ΔTm,[3],2.04 °C
same,ΔTm,[4],5.85 °C
same,ΔTm,[5],-0.12 °C
same,ΔTm,[6],1.88 °C
CCC(C(=O)Nc1ccc(-c2cc3ccccc3s2)c(C(N)=O)c1)c1nccs1 (stereo not given),ΔTm,[1],0.88 °C
same,ΔTm,[2],0.25 °C
same,ΔTm,[3],0.47 °C
same,ΔTm,[4],0.69 °C
same,ΔTm,[5],0.41 °C
same,ΔTm,[6],0.34 °C
Nc1c(CC(=O)O)cccc1C(=O)c1ccc(Br)cc1,ΔTm,[1],1.3 °C
same,ΔTm,[2],0.36 °C
same,ΔTm,[3],0.21 °C
same,ΔTm,[4],0.59 °C
same,ΔTm,[5],0.2 °C
same,ΔTm,[6],0.08 °C
N#CC[C@H](C1CCCC1)n1cc(-c2ncnc3[nH]ccc23)cn1,ΔTm,[1],3.71 °C
same,ΔTm,[2],1.43 °C
same,ΔTm,[3],2.02 °C
same,ΔTm,[4],4.04 °C
same,ΔTm,[5],0.74 °C
same,ΔTm,[6],5.6 °C
CC(C)(C)OC(=O)CN(Cc1ccc(Cl)cc1)Cc1ccc([N+](=O)[O-])s1,ΔTm,[1],0.48 °C
same,ΔTm,[2],0.83 °C
same,ΔTm,[3],0.3 °C
same,ΔTm,[4],-0.54 °C
same,ΔTm,[5],0.12 °C
same,ΔTm,[6],-1.37 °C
CNC(=O)COc1cc2cc(Nc3nc(N4C[C@H](C)C[C@H](C)C4)ncc3Cl)ccc2n(C)c1=O,ΔTm,[1],-0.28 °C
same,ΔTm,[2],0.46 °C
same,ΔTm,[3],0.11 °C
same,ΔTm,[4],-0.11 °C
same,ΔTm,[5],0.15 °C
same,ΔTm,[6],0.07 °C
CC(=O)Nc1nc(C)c(S(=O)(=O)Nc2ccc(C(O)(C(F)(F)F)C(F)(F)F)cc2)s1,ΔTm,[1],0.65 °C
same,ΔTm,[2],0.74 °C
same,ΔTm,[3],0.36 °C
same,ΔTm,[4],0.5 °C
same,ΔTm,[5],0.18 °C
same,ΔTm,[6],1.27 °C
O=S(=O)(Nc1ccc(C(O)(C(F)(F)F)C(F)(F)F)cc1)c1cccs1,ΔTm,[1],0.41 °C
same,ΔTm,[2],0.73 °C
same,ΔTm,[3],0.38 °C
same,ΔTm,[4],-0.54 °C
same,ΔTm,[5],1.04 °C
same,ΔTm,[6],0.57 °C
Cn1c(C(=O)N[C@@H](CO)c2ccc(C(=O)O)cc2)cc2cc(Cl)ccc21,ΔTm,[1],-0.2 °C
same,ΔTm,[2],0.54 °C
same,ΔTm,[3],0.58 °C
same,ΔTm,[4],0.38 °C
same,ΔTm,[5],-0.04 °C
same,ΔTm,[6],0.34 °C
O=C(O)c1cc2cc(Cc3cccnc3)ccc2o1,ΔTm,[1],0.65 °C
same,ΔTm,[2],0.63 °C
same,ΔTm,[3],0.07 °C
same,ΔTm,[4],0.46 °C
same,ΔTm,[5],-0.29 °C
same,ΔTm,[6],-0.17 °C
CC1(C)C[C@@H]1C(=O)N/C(=C\CCCCSC[C@H](N)C(=O)O)C(=O)O,ΔTm,[1],0.34 °C
same,ΔTm,[2],0.8 °C
same,ΔTm,[3],-0.09 °C
same,ΔTm,[4],0.21 °C
same,ΔTm,[5],-0.39 °C
same,ΔTm,[6],-0.41 °C
Cc1cnc(Nc2ccc(C(=O)N3CCN(C)CC3)cc2)nc1N[C@@H]1CCC[C@@H]1C(N)=O,ΔTm,[1],5.89 °C
same,ΔTm,[2],6.47 °C
same,ΔTm,[3],0.27 °C
same,ΔTm,[4],3.07 °C
same,ΔTm,[5],1.68 °C
same,ΔTm,[6],14.7 °C
Cc1ncc(C(=O)Nc2cc(C(C)(C)C)on2)cc1-n1cc(-c2cnn(C)c2C)nn1,ΔTm,[1],9.67 °C
same,ΔTm,[2],0.45 °C
same,ΔTm,[3],2.28 °C
same,ΔTm,[4],-0.79 °C
same,ΔTm,[5],0.26 °C
same,ΔTm,[6],-0.09 °C
COc1ccc(C(=O)N[C@H](C)c2cccc(C(=O)Nc3nc4c(s3)CN(C)CC4)c2)cc1C,ΔTm,[1],0.22 °C
same,ΔTm,[2],0.42 °C
same,ΔTm,[3],0.41 °C
same,ΔTm,[4],-0.51 °C
same,ΔTm,[5],0.45 °C
same,ΔTm,[6],0.16 °C
COc1cccc(-c2c(C)c(Cc3c(F)cccc3C(F)(F)F)c3n(c2=O)[C@@H]([C@@H](N)c2ccccc2)CS3)c1F,ΔTm,[1],-0.84 °C
same,ΔTm,[2],-0.89 °C
same,ΔTm,[3],-2.7 °C
same,ΔTm,[4],-0.72 °C
same,ΔTm,[5],-2.02 °C
same,ΔTm,[6],-0.62 °C
Cc1csc(-c2nnc(Nc3ccc(Oc4ncccc4-c4ccnc(N)n4)cc3)c3ccccc23)c1,ΔTm,[1],7.01 °C
same,ΔTm,[2],0.42 °C
same,ΔTm,[3],0.58 °C
same,ΔTm,[4],-4.11 °C
same,ΔTm,[5],4.87 °C
same,ΔTm,[6],13.8 °C
CC1CN(CC(=O)N2CC(C)(C)c3nc(CO)c(Cc4ccc(F)cc4)cc32)C(CN2CCOCC2C)CN1 (stereo not given),ΔTm,[1],0.01 °C
same,ΔTm,[2],0.68 °C
same,ΔTm,[3],0.32 °C
same,ΔTm,[4],-1.07 °C
same,ΔTm,[5],0.17 °C
same,ΔTm,[6],-1.32 °C
COc1ccc(-c2cc3c(C)nc(N)nc3n([C@H]3CC[C@H](OCCO)CC3)c2=O)cn1,ΔTm,[1],0.46 °C
same,ΔTm,[2],0 °C
same,ΔTm,[3],-0.16 °C
same,ΔTm,[4],-0.85 °C
same,ΔTm,[5],0.38 °C
same,ΔTm,[6],-0.59 °C
O=C(Cc1ccccc1)Nc1nnc(N2C[C@H]3C[C@@H]2CN3c2cccnn2)s1,ΔTm,[1],0.09 °C
same,ΔTm,[2],0.52 °C
same,ΔTm,[3],-0.12 °C
same,ΔTm,[4],-0.33 °C
same,ΔTm,[5],0.33 °C
same,ΔTm,[6],-0.14 °C
Cc1ncsc1-c1ccc(CNC(=O)[C@@H]2C[C@@H](O)CN2C(=O)[C@@H](NC(=O)C2(F)CC2)C(C)(C)C)c(OCCOc2ccc(CN3CCN(c4cc(-c5ccccc5O)nnc4N)CC3)cc2)c1,ΔTm,[1],0.25 °C
same,ΔTm,[2],4.72 °C
same,ΔTm,[3],2.6 °C
same,ΔTm,[4],9.47 °C
same,ΔTm,[5],-1.54 °C
same,ΔTm,[6],3.64 °C
Cc1cc(CN(CC(=O)Nc2ccc(Cl)cc2Cl)C2CCCCC2)ccc1OCC(=O)O,ΔTm,[1],-1.67 °C
same,ΔTm,[2],-2.21 °C
same,ΔTm,[3],-0.47 °C
same,ΔTm,[4],-3.13 °C
same,ΔTm,[5],-1.06 °C
same,ΔTm,[6],-2 °C
O=C(O)c1ccnc(N2CC(O)(c3ccc(OCc4c(-c5c(Cl)cccc5Cl)noc4C4CC4)cc3Cl)C2)c1,ΔTm,[1],0.22 °C
same,ΔTm,[2],-0.27 °C
same,ΔTm,[3],0.41 °C
same,ΔTm,[4],-0.81 °C
same,ΔTm,[5],-0.58 °C
same,ΔTm,[6],-1.95 °C
C[C@H](CCOc1cccc(CC(=O)O)c1)N(Cc1cccc(C(F)(F)F)c1Cl)CC(c1ccccc1)c1ccccc1,ΔTm,[1],0.51 °C
same,ΔTm,[2],1.5 °C
same,ΔTm,[3],0.57 °C
same,ΔTm,[4],-1.07 °C
same,ΔTm,[5],0.41 °C
same,ΔTm,[6],-2.31 °C
